In the supplement of paper PMC8728848:
This excerpt belongs to a sample that is enriched for the strongest signals.

B1: RNase 1 (Homo sapiens) (protein)
chain: KESRAKKFQRQHMDSDSSPSSSSTYCNQMMRRRNMTQGRCKPVNTFVHEPLVDVQNVCFQEKVTCKNGQGNCYKSNSSMHITDCRLTNGSRYPNCAYRTSPKERHIIVACEGSPYVPVHFDASVEDST
B2: TbCVNHOb (Tuber borchii) (protein)
chain: MSFYASSEDVRTIEEGGRTWLVGRARRADGSWQDIKLDLDNIIGNRDGHLTWGEQNFTQSASDIRFNFEGGSNVPVLRAKLRNAAGGEQESDLNLGERLTNNNGDLVFN

What was measured:
Test in all cases: glycan array binding signal (z-score within array); higher = stronger binding
Conditions in all cases: glycan notation: IUPAC condensed, linker removed
[1] = target: Fuc(a1-2)Gal(b1-3)GalNAc(b1-3)Gal(a1-4)Gal(b1-4)Glc
Outline: (§1)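 The binding signal is a Z-score computed within each array. Data were drawn from 3228 arrays in the Consortium for Functional Glycomics database, restricted to those with a known protein sequence. Scores were averaged over arrays of the same protein sequence at different concentrations or buffers, and over linkers, and negative values can be taken as non-binding.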

[2] = target: Fuc(a1-2)Gal(b1-3)[Fuc(a1-4)]GlcNAc
Outline: as §1

[3] = target: Fuc(a1-2)[Gal(a1-3)]Gal
Outline: as §1

[4] = target: Fuc(a1-3)[Gal3S(b1-4)]GlcNAc
Outline: as §1

[5] = target: Gal(a1-4)Gal(b1-4)Gal
Outline: as §1

[6] = target: Gal(a1-4)Gal(b1-4)GalNAc
Outline: as §1

[7] = target: Gal(a1-4)GlcNAc
Outline: as §1

[8] = target: Gal(b1-3)GalNAc(b1-3)Gal(b1-4)Glc
Outline: as §1

[9] = target: Gal(b1-4)GalNAc(b1-3)[Fuc(a1-2)]Gal(b1-4)GlcNAc
Outline: as §1

[10] = target: GalNAc(b1-3)Gal(a1-4)Gal(b1-4)GlcNAc
Outline: as §1

[11] = target: GlcNAc(b1-3)[GlcNAc(b1-4)][GlcNAc(b1-6)]GlcNAc
Outline: as §1

[12] = target: GlcNAc(b1-3)[GlcNAc(b1-6)]GlcNAc
Outline: as §1

[13] = target: GlcNAc(b1-4)GlcNAc(b1-4)GlcNAc(b1-4)GlcNAc(b1-4)GlcNAc
Outline: as §1

[14] = target: Man(a1-2)Man(a1-2)Man(a1-3)[Man(a1-2)Man(a1-6)[Man(a1-3)]Man(a1-6)]Man(b1-4)GlcNAc(b1-4)GlcNAc
Outline: as §1

[15] = target: Man(a1-3)[Man(a1-6)]Man
Outline: as §1

[16] = target: Neu5Ac(a2-3)Gal(b1-3)GlcNAc6S
Outline: as §1

[17] = target: Neu5Ac(a2-8)Neu5Ac(a2-8)Neu5Ac(a2-3)[GalNAc(b1-4)]Gal(b1-4)Glc
Outline: as §1

[18] = target: Fuc(a1-2)Gal(b1-3)GlcNAc(b1-3)Gal(b1-4)Glc
Outline: as §1

[19] = target: Fuc(a1-2)[GalNAc(a1-3)]Gal(b1-4)Glc
Outline: as §1

[20] = target: Fuc(a1-3)GlcNAc
Outline: as §1

[21] = target: Fuc(a1-3)[Gal(b1-4)]Glc6S
Outline: as §1

[22] = target: Gal(b1-3)GalNAc
Outline: as §1

[23] = target: Gal(b1-3)GalNAc(b1-4)[Neu5Ac(a2-3)]Gal(b1-4)Glc
Outline: as §1

[24] = target: Gal(b1-3)GlcNAc(b1-3)Gal(b1-4)Glc
Outline: as §1

[25] = target: Gal(b1-3)[Neu5Ac(a2-6)]GlcNAc(b1-6)Gal(b1-4)Glc
Outline: as §1

[26] = target: Gal(b1-4)GlcNAc(b1-3)Gal(b1-4)Glc
Outline: as §1

[27] = target: Gal4S(b1-4)GlcNAc
Outline: as §1

[28] = target: Gal4S6S(b1-4)GlcNAc
Outline: as §1

[29] = target: Glc(b1-4)Glc
Outline: as §1

[30] = target: GlcNAc(b1-3)Gal(b1-4)GlcNAc(b1-3)Gal(b1-4)GlcNAc
Outline: as §1

[31] = target: Man(a1-2)Man(a1-2)Man(a1-3)Man
Outline: as §1

[32] = target: Man(a1-2)Man(a1-6)[Man(a1-3)]Man(a1-6)[Man(a1-2)Man(a1-2)Man(a1-3)]Man
Outline: as §1

[33] = target: Neu5Ac(a2-3)Gal(b1-4)GlcNAc(b1-3)Gal(b1-4)GlcNAc(b1-3)Gal(b1-4)GlcNAc
Outline: as §1

[34] = target: Neu5Ac(a2-6)Gal(b1-4)GlcNAc(b1-2)Man(a1-3)[GlcNAc(b1-2)Man(b1-4)GlcNAc(b1-2)Man(a1-6)]Man(b1-4)GlcNAc(b1-4)GlcNAc
Outline: as §1

[35] = target: Neu5Ac(a2-6)Gal(b1-4)GlcNAc6S
Outline: as §1

[36] = target: Neu5Ac(a2-6)GalNAc
Outline: as §1

[37] = target: Neu5Ac(a2-8)Neu5Ac(a2-8)Neu5Ac(a2-3)Gal(b1-4)Glc
Outline: as §1

Binder	glycan array binding signal (z-score) [1]	glycan array binding signal (z-score) [2]	glycan array binding signal (z-score) [3]	glycan array binding signal (z-score) [4]	glycan array binding signal (z-score) [5]	glycan array binding signal (z-score) [6]	glycan array binding signal (z-score) [7]	glycan array binding signal (z-score) [8]	glycan array binding signal (z-score) [9]	glycan array binding signal (z-score) [10]	glycan array binding signal (z-score) [11]	glycan array binding signal (z-score) [12]	glycan array binding signal (z-score) [13]	glycan array binding signal (z-score) [14]	glycan array binding signal (z-score) [15]	glycan array binding signal (z-score) [16]	glycan array binding signal (z-score) [17]	glycan array binding signal (z-score) [18]	glycan array binding signal (z-score) [19]	glycan array binding signal (z-score) [20]	glycan array binding signal (z-score) [21]	glycan array binding signal (z-score) [22]	glycan array binding signal (z-score) [23]	glycan array binding signal (z-score) [24]	glycan array binding signal (z-score) [25]	glycan array binding signal (z-score) [26]	glycan array binding signal (z-score) [27]	glycan array binding signal (z-score) [28]	glycan array binding signal (z-score) [29]	glycan array binding signal (z-score) [30]	glycan array binding signal (z-score) [31]	glycan array binding signal (z-score) [32]	glycan array binding signal (z-score) [33]	glycan array binding signal (z-score) [34]	glycan array binding signal (z-score) [35]	glycan array binding signal (z-score) [36]	glycan array binding signal (z-score) [37]
B1	1.93	-0.174	-0.14	-0.168	7.93	8.87	-0.225	0.641	-0.218	0.455	-0.069	-0.116	-0.028	-0.153	-0.147	-0.204	-0.187	–	–	–	–	–	–	–	–	–	–	–	–	–	–	–	–	–	–	–	–
B2	0.303	–	–	–	–	–	–	–	–	–	–	–	–	–	–	–	–	1.56	-0.147	0.012	0.185	-0.117	-0.245	5.86	1.4	2.32	0.051	-0.061	-0.189	-0.144	1.35	-0.185	-0.237	-0.008	-0.275	-0.28	-0.118
